Source: PubChem
Hits are enriched below; roughly 2.2% of the tested compounds scored in any of these assays.
KKLEB cytotox – reduces viability of KKLEB cystic fibrosis airway cells | KKLEB CF airway cells viability, ATPlite luminescence, overnight; hits give low values; cells stimulated with P. aeruginosa culture filtrate | activity change (cytotoxicity), % at 5 µM | 360,000 compounds, 0.36% hits | AID 602141;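 active means corrected activity change at or below -50% at 5 µM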
hiPSC survival – enhancers of human iPSC single-cell survival. hiPSC single-cell survival, ATPlite luminescence; 100% = ROCK inhibitor wells, 0% = DMSO. survival enhancement, % at 20 µM. 360,000 compounds, 0.044% hits; in the data active means survival enhancement above about 18%;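 further: cells exposed to compounds for 16 hours before the ATP read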
PPC-1+TRAIL kill – PPC-1 cancer cell killing with TRAIL present. 220,000 compounds, 0.41% hits. PPC-1 cells + TRAIL, ATPLite viability luminescence. cell killing (% activity), % at 4 µM or 5 µM;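 active means cell killing above 50% in the first pass at 4 µM, then a duplicate retest at 5 µM averaging 50% or more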;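 further: plate controls were cells with TRAIL plus DMSO for no effect and medium-only wells lacking cells for full effect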
HIF-2a block – inhibitors of HIF-2a. 786-0 RCC cells HIF-2a reporter, luciferase luminescence, overnight. inhibition, % at 18.8 µM. 360,000 compounds, 0.72% hits;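 active means inhibition of the luminescence signal of 40% or more relative to plate controls, in a single-dose primary screen at 18.75 µM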
TRAIL sens C8 – sensitizes caspase-8 expressing cells to TRAIL | NB7+C8 cells + TRAIL, ATPlite viability luminescence | inhibition (viability loss, TRAIL sensitization), % at 10 µM | 360,000 compounds, 1% hits | AID 624354;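 active means compounds causing at least 50% loss of cell viability in the single-dose screen, relative to plate controls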
CF NFkB block – blocks PAF-induced NF-kB reporter in cystic fibrosis cells | KKLEB NF-kB-GFP reporter, GFP fluorescence overnight | inhibition, % at 5 µM | 360,000 compounds, 0.86% hits;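 active means at least 50% inhibition at 5 µM, scaled per plate between neutral and stimulator controls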;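 further: PAF is a Pseudomonas aeruginosa culture filtrate used as stimulus; plate controls were PAF-stimulated DMSO wells for no effect and unstimulated DMSO wells for full effect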
CF NFkB conf – CF NF-kB inhibition confirmation, single concentration | shares compounds with CF NFkB block | KKLEB CF airway cells, PAF-induced NF-kB-GFP fluorescence, overnight | inhibition, % at 5 µM | 1,300 compounds, 64% hits | AID 602472; in the data active means inhibition above about 40%;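 further: stimulus PAF is a Pseudomonas aeruginosa filtrate and not platelet activating factor; plate controls were DMSO wells with stimulus for no effect and unstimulated DMSO wells for full effect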
* hit, by the source's call; i = inactive; / = not tested or not shown; ! = not confirmed by another sample.

SMILES	KKLEB cytotox	hiPSC survival	PPC-1+TRAIL kill	HIF-2a block	TRAIL sens C8	CF NFkB block	CF NFkB conf
O=C(Nc1cccc2[nH]ncc12)c1ccc(F)cc1	0	-1	-4	-96	16	79*	93*
Cc1ccc(CNC(=O)C2CCCN(S(=O)(=O)N3CC(C)CC(C)C3)C2)cc1 (configuration not stated)	-8	0	/	15	-8	-19	/
Cc1ccc(-c2onc3ccc(C(=O)/C=C/N(C)C)cc23)cc1	-3	0	/	-39	0	68*	47*
O=C(/C=C/c1ccc(O)c(O)c1)c1ccccc1O	-9	0	14	-245	18	5	/
CCCCN1C[C@H](Cc2ccccc2)[C@@H](CC(=O)NC)C1=O	7	0	/	1	1	-12	/
Cc1cn(-c2cc(C(=O)Nc3ccc(C)c(NC(=O)C(=O)c4c[nH]c5ccccc45)c3)cc(C(F)(F)F)c2)cn1	0	0	3	24	26	50*!	21
CCOc1cc2c(cc1O)C(=NO)CC1C2CCC2(C)C(O)CCC12 (configuration not stated)	-28	0	/	31	-5	52*	75*
O=C(Nc1cccc(Cl)c1)c1csc(COCCO)n1	-8	0	/	-232	2	1	/
COc1ccc(NC(=O)c2oc3ccccc3c2NC(=O)c2ccc(OC)c(OC)c2)c(OC)c1	-21	0	/	-57	-7	42	/
C=C1C[C@@]23CCC4[C@@](C)(CCC[C@@]4(C)C(=O)OC)C2CC[C@]1(OC(C)=O)C3 (some centres not stated)	-28	-2	/	-88	9	51*	1
Cn1c(CSc2nc3ccccc3n2C)nc2ccccc21	-9	-2	4	-90	15	6	/
CC(C)(C)c1ccc(/C=N/Nc2cccc(C(=O)O)c2)cc1	-4	-1	12	9	33	-4	/
COCCCOc1cc(NCc2ccccc2)c2ncn(C(C)C)c2c1	2	-2	/	18	4	-14	/
CCCCC[C@@H](O)c1cc2ccccc2c(=O)o1	-21	2	/	-173	-1	10	/
C/C=C(\C)C(=O)O[C@H](c1cc2ccc(=O)oc2cc1OC)[C@@H](O)C(C)(C)O	-13	2	/	14	-11	-3	/
O=[N+]([O-])c1ccc2ncnc(N3CCN(Cc4ccc5c(c4)OCO5)CC3)c2c1	10	1	/	11	31	68*	85*
CN(C)CCCN(C(=O)CCOc1ccccc1)c1nc2c(F)cccc2s1	-27	-1	19	23	2	85*	61*
CCNC(=O)C1(C)CCCN(Cc2ccc(-c3ccccc3)o2)C1 (configuration not stated)	-3	0	/	-30	-13	58*	63*
COc1cccc(NC(=S)N2CCC(C(=O)c3ccc(F)cc3)CC2)c1	-29	0	/	-10	-1	23	/
CCN(C(=O)COC(=O)c1ccc([N+](=O)[O-])o1)c1cccc2ccccc12	-16	4	/	11	10	66*	18
CC(C)(C)c1ccc(C(=O)CC(Sc2ccc(Cl)cc2)C(=O)O)cc1 (configuration not stated)	-16	-3	-9	26	-8	88*	4
CCCCCCc1cc2cc(S(=O)(=O)c3ccc(F)cc3)c(=O)oc2cc1O	-36	-1	8	5	2	51*	78*
CN(C)c1ccc(C(C(=O)NC2CCCCC2)N(Cc2ccco2)C(=O)c2snc(C(N)=O)c2N)cc1 (configuration not stated)	-44	0	/	-14	20	88*	79*
O=C1C(=O)N(CCS(=O)(=O)c2ccccc2)c2ccc(F)cc21	-17	0	/	-13	3	66*	22
CC1(Cc2ccc(F)cc2)C(=O)Nc2ccc(-c3cccnc3)cc21 (configuration not stated)	3	-2	/	23	-2	67*	74*
SMILES	KKLEB cytotox	hiPSC survival	PPC-1+TRAIL kill	HIF-2a block	TRAIL sens C8	CF NFkB block	CF NFkB conf
CC1CCCCN1C(=O)COC(=O)c1cc([N+](=O)[O-])ccc1N1CCOCC1 (configuration not stated)	4	0	/	11	-4	2	/
CCCCCCNC(=O)O[C@H]1Cn2c(=O)ccc(=O)n2[C@@H]2CN(S(=O)(=O)c3ccc(C)cc3)C[C@]12O	-14	-4	/	33	28	62*	40
Cc1ccc(NC(=O)c2ccc([N+](=O)[O-])o2)c(C)c1	0	-1	8	-1	-2	16	/
C[C@@H]1COC(=O)[C@H](NC(=O)OCC2c3ccccc3-c3ccccc32)C/C=C\C[C@@H](CC(=O)N[C@@H](CO)Cc2ccccc2)C(=O)N1	-19	5	/	-4	11	33	/
COc1ccccc1CCNC(=O)CN1C(=O)c2ccccc2S1(=O)=O	12	1	/	-10	6	-2	/
Clc1ccc(-c2csc3ncnc(N4CCc5ccccc5C4)c23)cc1	-12	-2	2	36	6	55*	46*
Cc1ccccc1NC(=O)c1ccc([N+](=O)[O-])o1	-10	-2	-1	7	6	30	/
CCOC(=O)Oc1c(OC)cc(C(=O)O[C@@H]2C[C@@H]3CN4CCc5c([nH]c6cc(OC)ccc56)[C@H]4C[C@@H]3[C@H](C(=O)OC)[C@H]2OC)cc1OC	11	-3	/	15	14	77*	87*
CC(=O)Oc1ccc(N2C(=O)C3C4C=CC(CO)(O4)C3C2=O)cc1 (configuration not stated)	-1	1	-10	-1	-26	5	/
CCOc1ccccc1NC(=O)COC(=O)COc1cccc2c1OC(C)(C)C2	11	1	/	5	-5	-16	/
COc1ccc(/C(C)=N\O)cc1OC	13	0	-7	8	3	21	/
O=C(O)CCSc1nc2ccccc2n1-c1ccccc1	24	0	/	27	-19	56*	19
Cn1cnc([N+](=O)[O-])c1Oc1cccc2ccccc12	2	-3	17	1	20	32	/
O=c1cc(-c2ccc([N+](=O)[O-])cc2)c2ccc(O)cc2o1	14	2	7	11	11	53*	25
COc1cc(/C=C/C(=O)N2CCN(C(=O)/C=C/c3cc(OC)c(OC)c(OC)c3)CC2)cc(OC)c1OC	-1	0	/	12	-1	-13	/
C=C(C)[C@@H]1CCC2(C(=O)O)CC[C@]3(C)[C@H](CC[C@@H]4[C@@]5(C)CCC(=O)C(C)(C)[C@@H]5CC[C@]43C)[C@@H]12 (some centres not stated)	-17	-2	11	8	8	63*	64*
Nc1c(C(=O)Nc2ccc3c(c2)OCCO3)nnn1Cc1cccc(F)c1	-4	0	/	-268	38	-4	/
O=C(NNC(=O)C1CC(c2cccs2)=NO1)Nc1ccc(Cl)cc1 (configuration not stated)	6	0	/	10	-2	-15	/
